Where “and” joins values, the source holds several entries; their conditions need not be identical. Equal values may be shown once. Records with an inconclusive call do not appear. Some structures have more than one record in an assay (separate samples or runs), and their calls can disagree. A number with no mark means an inactive call. Calls of active or inactive are those of the source. The call rests on the fitted dose curve; in most records, active means well fitted activation curve with a large enough effect; inconclusive means small, poorly fitted or top-dose-only effect; inactive means no such curve, though single readings can be large or run the other way.
These molecules were tested against Cellular tumor antigen p53 (Homo sapiens) (UniProt P04637) (assay: Primary qHTS for small molecule compounds that upregulate eGFP-tagged delta133p53alpha (in N-terminal) cells. (AID 2060322; further: nearly all actives have a fitted effect of over 75% in size;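 on activation: cells pre-induced with doxycycline then dosed without doxycycline; series mostly up to about 56 µM; 0% = DMSO vehicle and 100% = reference activator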)). Details: NCI-H358 eGFP-delta133p53alpha fluorescence, 24 h; activation: hits give high values.
Cellular tumor antigen p53 (Homo sapiens), sequence (P04637 whole entry, looked up): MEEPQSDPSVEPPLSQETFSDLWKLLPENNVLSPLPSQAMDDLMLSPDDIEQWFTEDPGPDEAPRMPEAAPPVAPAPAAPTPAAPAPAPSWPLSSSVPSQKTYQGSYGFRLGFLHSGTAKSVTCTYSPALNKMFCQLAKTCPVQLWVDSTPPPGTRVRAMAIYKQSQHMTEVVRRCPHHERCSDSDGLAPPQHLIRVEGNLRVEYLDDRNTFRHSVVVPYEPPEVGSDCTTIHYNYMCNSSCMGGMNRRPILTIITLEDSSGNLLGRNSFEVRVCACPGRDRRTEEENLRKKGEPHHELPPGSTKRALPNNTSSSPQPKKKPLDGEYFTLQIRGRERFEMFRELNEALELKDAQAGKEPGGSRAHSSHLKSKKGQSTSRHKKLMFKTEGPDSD
Text: Assay Development and Screening Technology
National Center for Advancing Translational Sciences (NCATS),
National Institute of Health (NIH), Rockville, Maryland
Cellular senescence (CS) is one of the hallmarks of aging and age-related diseases. Senescent cells are characterized by an irreversible growth arrest, an increase in senescence-associated beta-galactosidase (SA-beta-gal) activity and p16INK4a expression, an activation of the DNA damage response pathways, and the emergence of a senescence-associated secretory phenotype (SASP).
Delta133p53alpha, a human/primate-specific p53 protein isoform, delays or inhibits the induction of CS and SASP in various types of human cells, including progeria-derived fibroblasts, primary normal astrocytes, and CD8+ T lymphocytes. Induction of delta133p53alpha with small molecule compounds may provide therapeutic opportunities for inhibition of senescence/SASP-associated pathologies in progeria syndromes, astrocyte-mediated neuroprotection in neurodegenerative diseases, and possibly prevention and treatment of a wider range of senescence- and aging-associated diseases.
Here we report the development and validation of a cell-based quantitative high throughput screening (qHTS) assay in 1,536-well format. This qHTS assay uses the NCI-H358 cell line with doxycycline-inducible expression of enhanced green fluorescent protein (eGFP)-tagged delta133p53alpha, which allows efficient and highly quantitative measurement of the protein levels.
PROTOCOL TABLE (as described by Inglese J, Shamu CE and Guy RK. 2007)
SEQUENCE No. (e.g., 1, 2, 3, etc.); […] (e.g., Cells, Incubation, Reagent, etc.); VALUE; DESCRIPTION.
1; Cells; 4uL; 800 doxycycline treated cells / well in doxycycline-free media, 1536-well black, clear-bottom low base Aurora microplates.
2; Compounds; 23 nL; Kalypsis pin tool (Wako) equipped with 1536-well pin heads, 5-azacytidine positive control.
3; Incubation; 24 hr; 37C, 5% CO2; 95% relative humidity.
4; Aspiration; 1x; BioTek EL406 washer dispenser (Agilent).
5; Fixing; 3.5% paraformaldehyde, BioTek EL406 washer dispenser (Agilent).
6; Washing; 1x PBS; BioTek EL406 washer dispenser (Agilent).
7; Nuclei staining; 1:1000 dilution of Hoechst 33342 (Thermofisher), BioTek EL406 washer dispenser (Agilent).
8; Incubation; 20 min; in the dark at room temperature.
9; Washing; 2x, 1x PBS (ThermoFisher), BioTek EL406 washer dispenser (Agilent).
10; Reagent; 10 uL; 1x PBS per well, sealed with clear adhesive tape.
NOTES (numbers refer to sequence numbers above).
1. NCI-H358 cells expressing eGFP-tagged delta133p53alpha were grown in T75 culture flasks and treated with doxycycline for 24h, at 10 ng/ml for eGFP-D133p53a cells (N-terminal cell) and 100 ng/ml for D133p53a-eGFP cells (C-terminal cells). Cells were trypsinized, counted using a Counted 3 Automated Cell Counter (Thermo Fisher), and diluted to a concentration of 200,000 cells/ml. A Multidrop Combi Reagent Dispenser (ThermoFisher) was used to dispense 800 cells/well in […] of doxycycline-free media, into 1536-well black/clear bottom low base plates (AuroraMicroplates).
2. After plating cells, 23 nl of compound library, DMSO vehicle control or positive control (5-azacytidine) were transferred by Pin Tool (Wako). The plate map layout was the same for each plate: (column 1) non-doxycycline treated cells + DMSO vehicle control; (column 2) doxycycline treated cells + DMSO vehicle control baseline; (column 3) doxycycline treated cells + positive control 57.5 uM final concentration 5-azacytidine; (column 4) doxycycline treated cells + serial dilution of 5-azacytidine, 16-point 1:2 titration spanning 1.8 nM to […] final concentration; (columns 5-48) doxycycline treated cells + titration of library compounds.
3. Cells were incubated at 37 °C, 5 % CO2, 95% RH with breathable metal lid for 24h.
4-10. […] After two washes, 10 ul of 1X PBS (Thermo Fisher) was dispensed to each well. Clear adhesive plate seals (VWR) were applied and plates stored at 4 °C.
11. […]
Potency means the concentration at half of the fitted maximal effect.

SMILES	activation	Potency
CCN1CCc2nc(N)oc2CC1	-8.37% and -17.5%	
COC(=O)[C@]12CCC(C)(C)C[C@@H]1[C@@H]1C(=O)C=C3[C@@]4(C)C=C(C#N)C(=O)C(C)(C)[C@@H]4CC[C@@]3(C)[C@]1(C)CC2		10.9 µM (active)
COc1cc(/C=C/C(=O)O[C@@H]2O[C@H](CO)[C@@H](O)[C@H](O)[C@H]2O)ccc1O	4.46%	
CC(=O)OCC1OC(OC2COC(OC3COC(OC4C(OC5C(CO)OC(OC6CCC7(C)C(CCC8(C)C7CC=C7C9CC(C)(C)CCC9(C(=O)OC9OC(CO)C(O)C(O)C9OC9OCC(OC%10OCC(O)(CO)C%10O)C(O)C9O)C(O)CC78C)C6(C)C)C(O)C5O)OCC(O)C4O)C(O)C3O)C(O)C2O)C(OC(=O)/C=C/c2ccccc2)C(O)C1OC(C)=O (stereo not given)	11.5%	
CCN(CC)CCNC(=O)c1ccc2nc(-c3ccccc3)c(-c3ccc(CN4CCC(n5c(=O)[nH]c6ccccc65)CC4)cc3)nc2c1		4.32 µM (active) and 8.49 µM (active)
CO/N=C(/C(=O)N[C@@H]1C(=O)N2C(C(=O)O)=C(Cn3ccc(=N)n3CCO)CS[C@H]12)c1csc(N)n1	2.39%	
C=C1C(=O)OC2/C=C(\C)CC3C=C(CC/C=C(\C)CCC12)C(=O)O3 (stereo not given)		6.59 µM (active)
O=[N+]([O-])c1ccc(Nc2ccccc2-c2ccccc2)c2nonc12		9.68 µM (active)
C[C@@H]1O[C@@H](O[C@@H]2[C@@H](O)[C@H](O[C@@H]3[C@@H](O)[C@@H](O)[C@H](O[C@H]4[C@H](OC(=O)[C@]56CCC(C)(C)C[C@H]5C5=CCC7[C@@]8(C)C[C@H](O)[C@H](O[C@@H]9O[C@H](C(=O)O)[C@@H](O)[C@H](O)[C@H]9O)[C@@](C)(CO)C8[C@H](O)C[C@@]7(C)[C@]5(C)CC6)OC[C@H](O)[C@@H]4O)O[C@H]3C)OC[C@H]2O)[C@H](O)[C@H](O)[C@H]1O (stereo not given in full)	-0.763%	
COc1cc(C(=O)O)ccc1OC1OC(CO)C(O)C(O)C1O (stereo not given)	10.7%	
CC(C)c1ccc(NC(=O)Cn2cnc3c2c(=O)n(C)c(=O)n3C)cc1	-14.8%	
COc1ccc(OC)c(-c2ccc(NC(=O)c3ccncc3F)cc2)c1	-5.73%	
CCCSc1ccc2nc(NC(=O)OC)[nH]c2c1	6.69%	
C/C(=C/CCC(CO)C1CCC2(C)C3CCC4C(C)(C)C(OC5OC(CO)C(O)C(O)C5O)CC(O)C45CC35CCC12C)COC1OC(CO)C(O)C(O)C1O (stereo not given)	-10.7%	
COc1cc(C2Oc3c(O)cc(CCCO)cc3C2CO)ccc1O[C@H]1O[C@H](C)[C@@H](O)[C@H](O)[C@@H]1O (stereo not given in full)	-19.1%	
CNc1nc(Cc2ccccc2)nc2c1CCNC[C@@H]2C	19%	
Oc1cccc(O)c1	-16.4%	
CC1=CC(=O)[C@@]2(C(C)C)C[C@@H]12	17.7%	
C[C@@H]1O[C@@H](O[C@H]2[C@H](O[C@H]3CO[C@@H](O[C@H]4CC[C@@]5(C)C(CC[C@]6(C)C5CC[C@]57OC[C@@]8(CC[C@](C)(CO)CC85)[C@H](O)C[C@]76C)C4(C)C)[C@H](O[C@@H]4O[C@H](CO)[C@@H](O)[C@H](O)[C@H]4O)[C@H]3O)O[C@H](CO)[C@@H](O)[C@@H]2O)[C@H](O)[C@H](O)[C@H]1O (stereo not given in full)	-4.58%	
CC(=O)O[C@@H]1C[C@H](O)[C@@]23CO[C@H](O)[C@]1(C)C2C[C@@H](O)[C@]1(C)C3C(=O)[C@H](OC(C)=O)[C@@]2(C)[C@H](c3ccoc3)C[C@H]3O[C@]321 (stereo not given in full)	-1.79%	

SMILES	activation	Potency
CO[C@H]1O[C@@H]2O[C@@]3(C)CCC4[C@H](C)CCC([C@H]1C)[C@]42OO3 (stereo not given in full)	11.7%	
CCOC(=O)c1cc(=O)c2c(OCC(COc3cccc4oc(C(=O)OCC)cc(=O)c34)OC(=O)[C@@H](N)CCCCN)cccc2o1		27.6 µM (active)
CC(C)(O)[C@@H]1CC[C@]2(CO)[C@@H](O)CC[C@](C)(O)[C@H]2[C@@H]1O[C@@H]1O[C@H](CO)[C@@H](O)[C@H](O)[C@H]1O	1.53%	
OCC(O)C(c1c[nH]c2ccccc12)c1c[nH]c2ccccc12 (stereo not given)	-8.93%	
COc1cc2nc(N3CCCCC3)nc(NC3CCN(C)CC3)c2cc1OC		38.5 µM (active)
CC[N+]1(C/C2=C/CCCCCC2)CCC(NC(=O)C2c3cc(Cl)ccc3Oc3ccc(Cl)cc32)CC1 (stereo not given)	28.6%	
CNC[C@H](O)c1cccc(O)c1	-9.21% and 8.41% and -4.95%	
Cn1cnc2c(NCc3ccccc3)nc(NCCO)nc21	-37%	
C[C@H]1CN(C[C@H](Cc2ccccc2)C(=O)NCC(=O)O)CC[C@@]1(C)c1cccc(O)c1	7.64%	
O=C(NCC1CCCCN1)c1cc(OCC(F)(F)F)ccc1OCC(F)(F)F (stereo not given)	9.6%	27.3 µM (active)
Cc1cc(-c2ncc(CC(=O)Nc3ccc(-c4cnccn4)cn3)cc2C)ccn1	-9.46% and -6.68%	
C=C1CC[C@@H]2C(C)(C)CCC[C@@]2(C)[C@@H]1CC/C(=C/C(=O)OC)COC(C)=O	-31.3%	
COc1cc(C(O)C(CO)Oc2ccc(CCCO[C@@H]3O[C@@H](C)[C@H](O)[C@@H](O)[C@H]3O)cc2OC)ccc1O (stereo not given in full)	-13.4%	
CC(C=CC1=C(C)CCCC1(C)C)=CC=CC(C)=CC(=O)O	15.8% and -23.6%	
Cc1ccc(CNc2ncnc3ccc(-c4ccc(CO)o4)cc23)o1	-4.46%	
CC(C)(C)Cn1c(N)nc2ccc(-c3[nH]c(C(C)(C)C)nc3-c3ccc(F)cc3)nc21	-1.62%	
C[C@]12C=CC(=O)C=C1CC[C@@H]1[C@@H]2[C@@H](O)C[C@@]2(C)[C@H]1CC[C@]2(O)C(=O)COC(=O)CCC(=O)O	13%	
COC(=O)CC1(O)C(=O)Nc2ccccc21 (stereo not given)	-1.79%	
CC1CC[C@]2(C(=O)O)CC[C@]3(C(=O)O)C(=CCC4[C@@]5(C)CC[C@H](OC6OC(C)C(O)C(OC7OC(CO)C(O)C(O)C7O)C6O)C(C)(C)C5CC[C@]43C)C2C1C (stereo not given in full)	-8.04%	

Reference: PubChem BioAssay (NCATS)
